# Bioassay records deposited in PubChem by National Center for Advancing Translational Sciences (NCATS).
# RORgamma inh: qHTS for inhibitors of ROR gamma transcriptional activity; AID 2551, 2010; Potency, µM (doses to about 53.6 µM), inactives show at the top dose activity change, negative = inhibition, most hits filed as inhibitors; Nuclear receptor ROR-gamma (Mus musculus), P51450; Drosophila S2 Gal4-RORgamma UAS-luciferase reporter, 20 h; actives 5.4% (n = 310,000); note: potency is the fitted concentration of half-maximal effect; nearly all actives have a fitted effect of over 60% in size
#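 Drosophila S2 cells stably expressing Gal4-DBD/mouse RORγ fusion under metallothionein promoter plus UAS-luciferase; compound 1 h, then 700 uM CuSO4 induction for 20 h at ambient temperature; inhibition read as reduced luminescence.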
# VP16 counter: VP16 counterscreen qHTS for inhibitors of ROR gamma transcriptional activity. actives 3.5% (n = 310,000). Drosophila S2 Gal4-VP16 UAS-luciferase, luminescence, 20 h. Potency, µM (top dose mostly 53.6 µM), inactives show at the highest dose activity, negative = inhibition, most hits filed as inhibitors;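 note: Gal4-VP16 expression switched on by copper sulfate through the metallothionein promoter; potency is the fitted concentration of half-maximal effect; nearly all actives have a fitted effect of over 50% in size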
# rTrxR1 inhibitor: qHTS Assay for Inhibitors of Mammalian Selenoprotein Thioredoxin Reductase 1 (TrxR1): qHTS | actives 1% (n = 390,000) | Potency, µM (top dose mostly 114 µM), without a hit: top-dose activity change, negative = inhibition, usual class: inhibitors | Thioredoxin reductase 1, cytoplasmic (Rattus norvegicus), O89049 | recombinant rTrxR1, NADPH fluorescence consumption, selenite substrate; note: potency is the fitted concentration of half-maximal effect; nearly all actives have a fitted effect of over 65% in size
# Target sequence (O89049 whole entry, looked up): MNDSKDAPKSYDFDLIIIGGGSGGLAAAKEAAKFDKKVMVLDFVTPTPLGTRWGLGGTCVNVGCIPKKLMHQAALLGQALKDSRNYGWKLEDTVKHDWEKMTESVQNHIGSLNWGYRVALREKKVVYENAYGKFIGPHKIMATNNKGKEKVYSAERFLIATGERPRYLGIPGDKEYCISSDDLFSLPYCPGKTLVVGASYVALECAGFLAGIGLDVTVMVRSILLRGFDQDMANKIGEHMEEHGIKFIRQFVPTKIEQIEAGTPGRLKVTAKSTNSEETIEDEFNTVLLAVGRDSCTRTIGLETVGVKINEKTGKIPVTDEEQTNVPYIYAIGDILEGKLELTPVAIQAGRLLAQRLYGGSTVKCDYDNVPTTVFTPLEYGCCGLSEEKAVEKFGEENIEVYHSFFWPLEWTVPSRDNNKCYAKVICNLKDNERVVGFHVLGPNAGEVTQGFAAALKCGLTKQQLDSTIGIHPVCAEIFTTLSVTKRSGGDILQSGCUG
#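 Rat TrxR1 (90 nM in the dispensed reagent) was pre-reduced with 400 uM NADPH for 5 min at room temperature, then incubated with compound for 15 min. After 400 uM selenite was added, NADPH fluorescence (Ex 340/Em 450 nm) was followed for 8 min.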
# TrxR1 substrate: qHTS Assay for Substrates of Mammalian Selenoprotein Thioredoxin Reductase 1 (TrxR1): qHTS; Thioredoxin reductase 1, cytoplasmic (Rattus norvegicus), O89049; actives 0.01% (n = 390,000); Potency, µM (titrated, usually from 114 µM), for the others: at the top dose activity change, negative = substrate turnover; AID 588456, 2011; purified TrxR1 substrate turnover, NADPH consumption readout; note: potency is the fitted concentration of half-maximal effect; nearly all actives have a fitted effect of over 50% in size
#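 Rat TrxR1, dispensed at 90 nM, was prereduced with 400 uM NADPH (final) for 5 min at ~22 deg C, then incubated with compound 15 min before 400 uM selenite. A first-read NADPH fluorescence drop versus no-compound background flagged substrates.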
# Coupling enz: qHTS Assay for Inhibitors of Fructose-1,6-bisphosphate Aldolase from Giardia Lamblia: Coupling assay counterscreen; activity change, negative = inhibition, % at 58.2 µM, hits read low; actives 0.67% (n = 290,000); AID 2472, 2010; coupling enzyme system counterscreen, AmpLite Red fluorescence; in the data active = activity change below about -30%
#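 Compounds tested against the coupling enzymes alone at 57.5 uM final; readout was AmpLite Red fluorescence (525/598 nm) after 20 min at RT.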
# GALK inhibitor: qHTS Assay for Inhibitors of Human Galactokinase (GALK). P51570. Purified GALK, Kinase-Glo residual ATP luminescence. Potency, µM (doses to about 57.5 µM), without a hit: at the top dose activity change, negative = inhibition, usual class: inhibitors. actives 0.007% (n = 270,000). AID 1868, 2009; note: potency is the fitted concentration of half-maximal effect
#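 The enzyme phosphorylates galactose (100 uM) using ATP (35 uM); inhibition is detected as higher residual ATP, quantified by bioluminescence after 1 h reaction at room temperature, pH 8.0.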
# The depositor's hits bear a star; ? = inconclusive; . = not tested or not shown; [ ] = another dose, or the depositor's remark. Only some compounds are listed: those with a hit (about 5.9% of all), similar ones and a draw of the others. Unless noted, calls come from the whole dose curve; as a rule, active = well fitted curve in the direction sought with a large enough effect; inconclusive = small, poorly fitted or top-dose-only effect, or another doubt; inactive = no such curve, though single readings can be large; an effect the other way counts as inactive or inconclusive. % is set by controls: 0 for no effect and ±100 for the full control effect.
SMILES,RORgamma inh,VP16 counter,rTrxR1 inhibitor,TrxR1 substrate,Coupling enz,GALK inhibitor
Cc1cccnc1NC(=S)NC(=O)c1cncc(Br)c1,5.01µM*,?,31.6µM*,10.0%,1.1,5.7%
CCc1ccc(NC(=S)N(CCN2CCOCC2)Cc2ccccc2F)cc1,14.1µM*,?,5.9%[57.1 µM],-1.1%[57.1 µM],-2.1,-3.4%
COc1ccccc1C/C(N)=N/OC(=O)c1ccco1,-2.9%,-4.9%,11.7%,1.8%,2.9,3.7%
COCCN1C(=O)c2oc3cc(C)cc(C)c3c(=O)c2C1c1cccc(O)c1 (configuration not stated),.,.,2.2%,0.1%,.,.
COc1ccccc1C1CCN(Cc2cccc([N+](=O)[O-])c2)CC1,-2.0%,-2.8%,14.5%,0.7%,1.7,1.0%
CCN(CC(=O)Nc1c(F)cccc1F)C(=O)CCc1nc2ccccc2c(=O)[nH]1,.,.,-4.1%[57.1 µM],-2.6%[57.1 µM],.,.
COc1ccc(C(=O)O/N=C(/c2ccccc2)c2ccncc2)cc1OC,19.5%,-8.9%,28.2%[57.1 µM],6.7%[57.1 µM],1.7,-1.7%
COCCNC(=S)NC(=O)CC12CC3CC(CC(C3)C1)C2,2.51µM*,?,-11.8%,-11.4%,-1.8,.
COc1cccc(C(C(=O)NC2CCCC2)N(Cc2cccnc2)C(=O)Cc2cccs2)c1 (configuration not stated),34.5%,-5.2%,12.1%[57.1 µM],11.0%[0.0914 µM],-1.5,-0.4%
COc1cc(/C=N/NC(=S)NCC2CCCO2)cc(OC)c1OC (configuration not stated),4.47µM*,15.8µM*,10.9%[57.1 µM],0.6%[57.1 µM],0.5,4.5%
COc1cc(=O)n2c(n1)SCCC2,2.6%,-2.6%,9.5%[57.1 µM],-6.3%[57.1 µM],3.5,.
COc1cc2c(cc1NC(=S)NC(=O)/C=C/c1ccc(OC)c(OC)c1)oc1ccccc12,-14.5%,-2.4%,3.7%[57.1 µM],10.5%[57.1 µM],0.7,-2.2%
O=C(CCl)N(c1ccc(Cl)cc1)c1c[nH]c2ccccc12,4.47µM*,10µM*,0.447µM*,-7.2%,0.6,-7.2%
CCOC(=O)C1=C(COC(=O)C2(C)CC2(Cl)Cl)NC(=O)NC1c1ccccc1 (configuration not stated),16.9%,-3.2%,18.6%,2.6%,-0.2,0.7%
COc1cc(CN2CCCN(C)CC2)cc([N+](=O)[O-])c1O,18.0%[1.91 µM],4.5%,-17.9%[57.1 µM],-8.9%[57.1 µM],0.5,1.2%
COCCN=c1scc(-c2cccs2)n1/N=C/c1ccc(O)c(O)c1O,-94.5%,?,-22.5%,-12.6%,-33.4*,-3.2%
CC(C)(C)c1cc(NCc2ccccn2)n2ncc(-c3ccc(Cl)cc3)c2n1,0.562µM*,?,178.8%,173.4%,-5.1,3.7%
O=C(COC(=O)CCS(=O)(=O)c1ccc(Cl)cc1)Nc1ncc(Cl)cc1Cl,0.1%,0.0%,13.0%,19.5%,-3.9,-0.3%
O=C1C(Cl)=C(NCCc2ccccc2)C(=O)c2ccccc21,.,.,?,-34.4%[57.1 µM],.,.
Cc1cc(NC(=O)c2cccc(COc3ccc(Br)cc3)c2)no1,7.08µM*,?,17.7%,0.5%,-0.4,-0.4%
CCC(C)(C)c1ccc(OCCCC[n+]2ccccc2)c(C(C)(C)CC)c1,?,17.8µM*,5.9%,-2.0%,0.8,0.6%
CCc1ccc(C(C)NC(=S)NCc2ccc(F)cc2)cc1 (configuration not stated),2.24µM*,5.01µM*,7.6%,-3.2%,-0.5,4.7%
CN(C)S(=O)(=O)c1cccc(NC(=S)N2CCc3ccccc32)c1,14.1µM*,?,-18.0%,-15.3%,-11.3,7.7%
COc1ccc(CCNc2c(C)c(C)nc3ncnn23)cc1,-30.3%,6.31µM*,-0.5%[57.1 µM],4.1%[57.1 µM],-3.0,.
Cc1cc(C)nc(N/N=C/c2ccc(Cl)cc2)n1,9.5%,-11.5%,0.1%,-3.4%,3.3,0.5%
